A short description of experiment [1]: optical density shifts of acrAB sulA E. coli – strain DRC41, OD650, 48 h, E. coli filamentation inducer project, primary screen (AID 1152).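 Further: E. coli MC1000 strain DRC41 lacking acrAB efflux pump and sulA.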 Particulars: higher = more signal, called active from +8 up or from −8 down.
Experiment [2] can be described thus: probe aLefty1 binding on compound microarray – biochemical, small-molecule microarray, 635/667 nm fluorescence, primary screen (AID 1153).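 Further: score merges spot fluorescence with signal-to-noise ratio from the scanned slide images.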 Particulars: higher = more signal.
Experiment [3] is described as follows: plasmodial surface anion channel blockers, osmotic lysis – cell-based, P. falciparum Indochina, OD700, 1 h, primary screen (AID 1154). Particulars: P. falciparum Indochina infected RBC osmotic lysis, higher = more signal, called active from +8 up or from −8 down.
Experiment [4] in a line: plasmodial surface anion channel blockers, osmotic lysis – cell-based, P. falciparum Indochina, OD700, 2 h, primary screen (AID 1155).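 Further: lysis reports solute entry through the parasite surface anion channel PSAC.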 Particulars: P. falciparum Indochina infected erythrocytes, higher = more signal, called active from +8 up or from −8 down.
Experiment [5] can be described thus: changes in parasitized red cell lysis, either direction – P. falciparum Indochina, OD700, 3 h, PSAC antagonist project, primary screen (AID 1156). Particulars: P. falciparum-infected erythrocytes, osmotic lysis, higher = more signal, called active from +8 up or from −8 down.
Experiment [6] in a line: plasmodial surface anion channel blockers, osmotic lysis – cell-based, P. falciparum Indochina, OD700, 18 h, primary screen (AID 1157). To be noted: P. falciparum Indochina infected erythrocytes, osmotic lysis OD700, 18 h; higher = more signal, called active from +8 up or from −8 down.
A short description of experiment [7]: S6 kinase pathway phospho-S6 level changes – cell-based, A549, cytoblot, luminescence, serum-stimulated, primary screen (AID 1158).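 Further: serum-stimulated A549 lung adenocarcinoma cells; signal is phosphorylated S6 detected by cytoblot immunostaining with HRP secondary.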 Particulars: 5 h, higher = more signal.
Experiment [8] has as its target NADPH oxidase 2 (Homo sapiens) (UniProt P04839). The experiment is described as follows: compounds shifting NOX2 Amplex Red fluorescence – cell-based, HEK293-NOX2, PMA-stimulated, NOX inhibitor project, primary screen (AID 1159). Further: test concentration not given here. To be noted: 45 min, higher = more signal, called active from +8 up or from −8 down.
In experiment [9] the target is NADPH oxidase 4 (Homo sapiens) (UniProt Q9NPH5). The experiment is described as follows: compounds shifting NOX4 Amplex Red fluorescence – cell-based, HEK293-NOX4, tetracycline-induced, NOX inhibitor project, primary screen (AID 1160). Particulars: HEK293-NOX4, Amplex Red H2O2 fluorescence, 45 min; higher = more signal, called active from +8 up or from −8 down.
Sequence of NADPH oxidase 4 (Homo sapiens) (Q9NPH5 whole entry, looked up): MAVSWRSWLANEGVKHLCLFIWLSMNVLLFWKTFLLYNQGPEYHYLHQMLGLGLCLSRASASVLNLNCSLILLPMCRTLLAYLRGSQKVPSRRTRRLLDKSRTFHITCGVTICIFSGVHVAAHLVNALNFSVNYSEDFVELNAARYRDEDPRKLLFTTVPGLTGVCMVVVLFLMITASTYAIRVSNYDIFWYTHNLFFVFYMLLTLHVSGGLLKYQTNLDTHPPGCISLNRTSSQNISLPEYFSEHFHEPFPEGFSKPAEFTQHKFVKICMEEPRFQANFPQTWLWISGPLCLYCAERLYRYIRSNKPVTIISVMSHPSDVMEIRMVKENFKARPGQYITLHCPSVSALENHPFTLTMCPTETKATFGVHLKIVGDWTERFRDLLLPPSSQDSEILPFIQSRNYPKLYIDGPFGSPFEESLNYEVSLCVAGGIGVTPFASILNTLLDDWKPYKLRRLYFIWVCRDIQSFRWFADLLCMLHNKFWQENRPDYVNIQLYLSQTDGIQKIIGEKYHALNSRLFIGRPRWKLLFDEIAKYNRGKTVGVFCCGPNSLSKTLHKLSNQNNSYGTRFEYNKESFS
Experiment [10] concerns the target NADPH oxidase 5 (Homo sapiens) (UniProt Q96PH1). The experiment is described as follows: compounds shifting NOX5 Amplex Red fluorescence – cell-based, HEK293-NOX5, NOX inhibitor project, primary screen (AID 1161). Particulars: HEK293-NOX5, ionomycin, 45 min, higher = more signal.

Consider twelve compounds from PubChem BioAssay.

Activity calls are given as the source filed them.

Sequence of NADPH oxidase 5 (Homo sapiens) (Q96PH1 whole entry, looked up): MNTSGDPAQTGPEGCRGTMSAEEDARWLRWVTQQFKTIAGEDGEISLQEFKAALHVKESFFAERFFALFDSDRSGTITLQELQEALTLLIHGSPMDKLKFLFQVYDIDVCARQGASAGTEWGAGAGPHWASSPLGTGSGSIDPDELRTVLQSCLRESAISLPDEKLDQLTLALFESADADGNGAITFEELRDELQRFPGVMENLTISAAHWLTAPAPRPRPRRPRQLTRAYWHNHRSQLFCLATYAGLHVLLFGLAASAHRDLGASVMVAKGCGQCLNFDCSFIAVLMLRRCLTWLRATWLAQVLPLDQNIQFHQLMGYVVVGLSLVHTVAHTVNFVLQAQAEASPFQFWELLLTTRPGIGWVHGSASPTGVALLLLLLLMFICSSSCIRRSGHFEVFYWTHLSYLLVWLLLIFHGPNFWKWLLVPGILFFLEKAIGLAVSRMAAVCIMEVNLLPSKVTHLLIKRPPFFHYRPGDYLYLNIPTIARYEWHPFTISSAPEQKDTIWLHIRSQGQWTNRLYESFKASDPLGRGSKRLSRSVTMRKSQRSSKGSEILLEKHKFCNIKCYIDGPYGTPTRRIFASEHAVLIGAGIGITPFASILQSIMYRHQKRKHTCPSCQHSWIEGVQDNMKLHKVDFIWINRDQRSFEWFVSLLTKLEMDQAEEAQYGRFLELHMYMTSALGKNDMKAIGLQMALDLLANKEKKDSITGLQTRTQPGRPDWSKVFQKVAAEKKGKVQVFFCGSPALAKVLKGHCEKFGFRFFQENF
Sequence of NADPH oxidase 2 (Homo sapiens) (P04839 whole entry, looked up): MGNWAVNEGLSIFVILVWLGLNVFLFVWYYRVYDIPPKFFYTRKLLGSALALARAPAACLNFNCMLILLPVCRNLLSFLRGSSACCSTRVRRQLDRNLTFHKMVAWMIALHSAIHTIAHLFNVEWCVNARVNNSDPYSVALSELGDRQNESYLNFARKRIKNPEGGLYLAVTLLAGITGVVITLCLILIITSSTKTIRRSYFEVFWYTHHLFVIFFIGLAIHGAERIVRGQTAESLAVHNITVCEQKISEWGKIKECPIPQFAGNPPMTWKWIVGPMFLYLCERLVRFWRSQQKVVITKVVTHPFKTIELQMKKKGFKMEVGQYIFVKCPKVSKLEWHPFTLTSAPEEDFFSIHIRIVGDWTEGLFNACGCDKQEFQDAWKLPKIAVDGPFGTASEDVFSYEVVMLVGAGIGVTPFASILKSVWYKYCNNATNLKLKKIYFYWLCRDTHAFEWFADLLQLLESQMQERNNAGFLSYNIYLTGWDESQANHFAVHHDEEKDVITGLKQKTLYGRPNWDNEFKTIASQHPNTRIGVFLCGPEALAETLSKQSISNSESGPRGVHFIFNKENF

On to `COCCOC(=O)N1C(=O)[C@@]2(c3cc(C#CCCO)ccc31)[C@H](C(=O)Nc1nc3ccccc3s1)[C@H]1C(=O)O[C@H](c3ccccc3)[C@H](c3ccccc3)N1[C@@H]2c1ccc(OCCO)cc1`, for which the z-score is 0.372 (inactive) in [1]; 4.19 (inactive) in experiment [3]; 1.5 (inactive) in experiment [4]; 0.708 (inactive) in experiment [5]; 1.34 (inactive) in [6]; -0.548 in [7]. Moreover, the z-score is 0.82 (inactive) in experiment [8], 0.462 (inactive) in experiment [9] and 1.37 in experiment [10]. The composite z-score in experiment [2] amounted to 0.352.
In the case of `CN1C(=O)C2C=CC(C(O)c3ccc(-c4ccccc4)s3)N(N(c3ccccc3)c3ccccc3)C2C1=O` (stereo not given), the z-score in [1] was -0.562 (inactive); in experiment [3], 3.38 (inactive); in experiment [4], 2.19 (inactive); in experiment [5], 0.977 (inactive); in experiment [6], 1.32 (inactive); in experiment [7], -1.12. Further, the results for the z-score in [8], in experiment [9] and in [10] were 1.1 (inactive), 0.963 (inactive) and -1.15, respectively. In experiment [2], this compound registered a composite z-score of 0.2.
As to `COCCOC(=O)N1C(=O)[C@@]2(c3cc(C#CC4(O)CCCCCC4)ccc31)[C@H](c1ccc(O)cc1)N1[C@H](c3ccccc3)[C@H](c3ccccc3)OC(=O)[C@H]1[C@@H]2C(=O)Nc1nc2ccccc2s1`, the z-score in experiment [1] was -0.565 (inactive); in [3], 0.69 (inactive); in experiment [4], 1.05 (inactive); in experiment [5], 0.207 (inactive); in [6], 1.39 (inactive); in [7] it was -0.502. For the same compound, the z-score is 1.75 (inactive) in [8], 0.507 (inactive) in experiment [9] and 1.07 in [10]. Also, the composite z-score in [2] was found to be 1.76.
`CN(C)C(=O)[C@]1(Cc2ccccc2CN=[N+]=[N-])N=C(c2ccc(OCCCO)cc2)O[C@@H]1c1ccccc1CN=[N+]=[N-]`: the z-score was -0.214 (inactive) in experiment [1]; 26.8 (active) in experiment [3]; 13.4 (active) in experiment [4]; 2.66 (inactive) in experiment [5]; -0.0196 (inactive) in experiment [6]; 1.18 in experiment [7]. The z-score is -3.36 (inactive) in experiment [8], -1.6 (inactive) in experiment [9] and -1.78 in experiment [10]. The compound also returned a composite z-score in [2] of 0.425.
In the case of `CC(CO)N1C(=O)[C@@H]2C3C(=O)OCCC/C=C\[C@H]3OC23C=CCN(c2ccc4ccccc4c2)C(=O)[C@@H]13` (stereo not given in full), the z-score in experiment [1] was 0.453 (inactive); in [3], 1.07 (inactive); in experiment [4] it was 0.0843 (inactive); in [5], 1.87 (inactive); in experiment [6], 0.011 (inactive); in [7], -0.13. For the same compound, the z-score is 1.03 (inactive) in [8], -0.0122 (inactive) in [9] and 1.97 in experiment [10]. In experiment [2], this compound yielded a composite z-score of -0.147.
As for `COc1ccc([Si](C)(C)[C@H]2[C@H](CC(=O)N3CCC[C@H]3CO)O[C@@]3(C(=O)N(Cc4cccc(N5C(=O)c6cccc7cccc5c67)c4)c4ccccc43)[C@@H]2C)cc1`, the z-score is -0.577 (inactive) in [1]; 7.61 (inactive) in experiment [3]; 0.753 (inactive) in experiment [4]; 0.442 (inactive) in experiment [5]; 0.623 (inactive) in experiment [6]; -0.366 in [7]. The z-score in experiment [8] is 1.35 (inactive); in experiment [9], -0.292 (inactive); in experiment [10] it was 4.06. Besides, in experiment [2], the composite z-score was determined as 0.302.
Turning to `CCCC=C(CCC)[C@@H](NS(=O)(=O)c1cccs1)c1ccc(C(=O)OC)cc1`, the z-score in [1] is -1.35 (inactive); in experiment [3] it was 1.19 (inactive); in [4] it was 0.0633 (inactive); in [5], 1.28 (inactive); in [6] it was 0.567 (inactive); in experiment [7] it was -1.13. Besides, the z-score is -0.547 (inactive) in [8], -3.59 (inactive) in [9] and 0.708 in experiment [10]. Moreover, in [2], the composite z-score amounted to 0.133.
In the case of `O=C1C[C@]2(c3ccc([N+](=O)[O-])cc3)C(=O)N(CCN3CCOCC3)c3cc(CO)ccc3[C@H]2N1C1CCCCC1`, the z-score in experiment [1] is 0.918 (inactive); in [3], 1.23 (inactive); in experiment [4] it was -0.837 (inactive); in experiment [5] it was -0.584 (inactive); in experiment [6], -0.507 (inactive); in experiment [7], 1.51. Also, the z-score in experiment [8] is -0.791 (inactive); in experiment [9], -0.0781 (inactive); in experiment [10], 1.18. The composite z-score in experiment [2] was -0.0108.
Regarding `COC(=O)[C@@]1(Cc2ccccc2)[C@H]2c3cc(C(=O)N4CCCC4)n(CC4CC4)c3C[C@H]2CN1C(=O)c1ccccc1`, the z-score in experiment [1] was -1.47 (inactive); in experiment [3], 1.15 (inactive); in experiment [4] it was 0.194 (inactive); in experiment [5], 1.68 (inactive); in experiment [6], 0.69 (inactive); in [7], 0.222. Moreover, the values for the z-score in [8], in experiment [9] and in experiment [10] were -0.295 (inactive), -2.68 (inactive) and -2.49, respectively. Further, the composite z-score in experiment [2] was determined as 1.54.
With `C=CCC(OC(C)=O)[C@@H]1[C@@H](N(Cc2ccc(-c3cccc(C(F)(F)F)c3)o2)C(=O)c2ccc(-c3ccccc3)cc2)c2cc(OCCCO)ccc2N1C(=O)c1ccc(-c2ccccc2)cc1` (stereo not given in full), the z-score in [1] is -0.894 (inactive); in experiment [3], 0.566 (inactive); in experiment [4] it was 0.434 (inactive); in [5] it was 0.0785 (inactive); in experiment [6], 0.508 (inactive); in experiment [7], 0.0635. The values for the z-score in [8], in [9] and in experiment [10] were -1.27 (inactive), -1.05 (inactive) and 0.713, respectively. In experiment [2], this compound had a composite z-score of -0.169.
With `O=C1O[C@H](c2ccccc2)[C@H](c2ccccc2)N2[C@H]1[C@@H](C(=O)Nc1nc3ccccc3s1)[C@]1(C(=O)Nc3ccc(C#CC4(O)CCCCCC4)cc31)[C@H]2c1ccc(OCCO)cc1`, the z-score in experiment [1] was -0.558 (inactive); in experiment [3], 3.28 (inactive); in experiment [4], 1.58 (inactive); in [5] it was 0.501 (inactive); in experiment [6], 1.67 (inactive); in experiment [7], -0.239. Also, the z-score in experiment [8] is 0.286 (inactive); in experiment [9], 0.11 (inactive); in experiment [10] it was -0.0468. The compound further yielded a composite z-score in [2] of 0.338.
Take `CC(C)C(=C=CC[C@@H](O)c1ccccc1OCCO)CCO`: the z-score in [1] is 0.351 (inactive); in [3], 1.95 (inactive); in experiment [4], 0.63 (inactive); in experiment [5], -1.33 (inactive); in [6], 0.428 (inactive); in [7], 0.278. Also, the z-score is 0.729 (inactive) in experiment [8], 0.147 (inactive) in [9] and -2.06 in experiment [10]. The compound also had a composite z-score in experiment [2] of -0.0501.
